Test results published in PubChem BioAssay AID1159580 (chemical genetic matrix, 2015).
About 2,000 (36%) of roughly 5,500 compounds were called active. Roughly 18% stayed inconclusive and do not appear here. Cut-off read from the data, not from the text of the source: active = normalized growth mostly below about 0.91 (no sharp cut-off); inconclusive = no clear call, values can overlap the other calls; inactive = mostly above about 0.92. The list shows a part of the results.

Assay: chemical genetic growth profiling, strain panel (AID 1159580);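 note: tested at 20 µM; growth read once vehicle control cultures reached saturation at 30 °C; 1 = growth at the plate median or of vehicle wells; lower values mean less growth of the strain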
Settings: growth OD
[1] = S. cerevisiae deletion strains, locus YAL013W, strain DEP1, hits give low values
[2] = S. cerevisiae deletion strains, locus YBR229C, strain ROT2, hits give low values
[3] = S. cerevisiae deletion strains, locus YDL101C, strain DUN1, hits give low values
[4] = S. cerevisiae deletion strains, locus YDL134C, strain PPH21, hits give low values
[5] = S. cerevisiae deletion strains, locus YDR150W, strain NUM1, hits give low values
[6] = S. cerevisiae deletion strains, locus YEL061C, strain CIN8, hits give low values
[7] = S. cerevisiae deletion strains, locus YGR078C, strain PAC10, hits give low values
[8] = S. cerevisiae deletion strains, locus YHR030C, strain SLT2, hits give low values
[9] = S. cerevisiae deletion strains, locus YHR087W, strain rtc3, hits give low values
[10] = S. cerevisiae deletion strains, locus YJR043C, strain POL32, hits give low values
[11] = S. cerevisiae deletion strains, locus YJR075W, strain HOC1, hits give low values
[12] = S. cerevisiae deletion strains, locus YLR039C, strain RIC1, hits give low values
[13] = S. cerevisiae deletion strains, locus YLR058C, strain SHM2 (second series), hits give low values
[14] = S. cerevisiae deletion strains, locus YLR085C, strain ARP6, hits give low values
[15] = S. cerevisiae deletion strains, locus YLR262C, strain YPT6, hits give low values
[16] = S. cerevisiae deletion strains, locus YML094W, strain GIM5, hits give low values
[17] = S. cerevisiae deletion strains, locus YMR219W, strain ESC1, hits give low values
[18] = S. cerevisiae deletion strains, locus YMR263W, strain SAP30, hits give low values
[19] = S. cerevisiae deletion strains, locus YNL153C, strain GIM3, hits give low values
[20] = S. cerevisiae deletion strains, locus YNL298W, strain CLA4 (second series), hits give low values
[21] = S. cerevisiae deletion strains, locus YNL322C, strain KRE1, hits give low values
[22] = S. cerevisiae deletion strains, locus YNR030W, strain Alg12, hits give low values
[23] = S. cerevisiae deletion strains, locus YPL055C, strain LGE1, hits give low values
[24] = S. cerevisiae deletion strains, locus YPL241C, strain CIN2, hits give low values
[25] = S. cerevisiae deletion strains, locus YPR135W, strain CTF4, hits give low values

Measured: normalized growth

COC(=O)c1ccccc1CSc1nccc(C(F)(F)F)n1
active: [4] 0.86 | [8] 0.671 | [11] 0.882 | [12] 0.743 | [14] 0.661 | [15] 0.752 | [22] 0.861
inactive: [1] 0.963 | [2] 0.938 | S. cerevisiae deletion strains, locus YCL061C, strain MRC1, hits give low values 0.956 | [3] 0.978 | [5] 0.939 | [6] 0.917 | [7] 0.927 | S. cerevisiae deletion strains, locus YGR229C, strain SMI1, hits give low values 0.969 | [9] 0.913 | [10] 0.957 | S. cerevisiae deletion strains, locus YKL190W, strain CNB1, hits give low values 0.931 | [13] 0.959 | [16] 0.946 | [17] 0.969 | [18] 0.975 | [19] 0.952 | [20] 0.895 | [21] 0.962 | [23] 0.849 | [24] 0.859 | [25] 0.657 | S. cerevisiae strains, strain wild type, hits give low values 0.926

CCOC(=O)c1cnc2c(c(C)nn2C)c1Sc1nnc(SC)s1
active: S. cerevisiae deletion strains, locus YAR019C, strain CDC15, hits give low values 0.847 | S. cerevisiae deletion strains, locus YBL105C, strain PKC1, hits give low values 0.872 | S. cerevisiae deletion strains, locus YBR135W, strain CKS1, hits give low values 0.874 | S. cerevisiae deletion strains, locus YBR136W, strain MEC1, hits give low values 0.867 | S. cerevisiae deletion strains, locus YBR160W, strain CDC28, hits give low values 0.876 | S. cerevisiae deletion strains, locus YDL017W, strain CDC7, hits give low values 0.875 | S. cerevisiae deletion strains, locus YDL028C, strain MPS1, hits give low values 0.882 | [3] 0.911 | S. cerevisiae deletion strains, locus YDL132W, strain cdc53, hits give low values 0.841 | S. cerevisiae deletion strains, locus YDR052C, strain DBF4, hits give low values 0.89 | S. cerevisiae deletion strains, locus YDR054C, strain cdc34, hits give low values 0.779 | S. cerevisiae deletion strains, locus YDR226W, strain ADK1, hits give low values 0.871 | S. cerevisiae deletion strains, locus YER123W, strain YCK3, hits give low values 0.615 | S. cerevisiae deletion strains, locus YER133W, strain GLC7, hits give low values 0.657 | S. cerevisiae deletion strains, locus YFL009W, strain cdc4, hits give low values 0.851 | S. cerevisiae deletion strains, locus YFL029C, strain CAK1, hits give low values 0.845 | S. cerevisiae deletion strains, locus YFR003C, strain YPI1, hits give low values 0.887 | S. cerevisiae deletion strains, locus YFR019W, strain FAB1, hits give low values 0.73 | S. cerevisiae deletion strains, locus YFR028C, strain CDC14, hits give low values 0.891 | S. cerevisiae deletion strains, locus YGR092W, strain DBF2, hits give low values 0.431 | [8] 0.565 | S. cerevisiae deletion strains, locus YIL147C, strain SLN1, hits give low values 0.857 | S. cerevisiae deletion strains, locus YJR016C, strain ILV3, hits give low values 0.859 | S. cerevisiae deletion strains, locus YJR066W, strain TOR1 (second series), hits give low values 0.497 | S. cerevisiae deletion strains, locus YKL193C, strain SDS22, hits give low values 0.859 | S. cerevisiae deletion strains, locus YKL203C, strain TOR2, hits give low values 0.683 | S. cerevisiae deletion strains, locus YLR113W, strain HOG1, hits give low values 0.505 | S. cerevisiae deletion strains, locus YLR403W, strain SFP1, hits give low values 0.549 | S. cerevisiae deletion strains, locus YMR001C, strain CDC5, hits give low values 0.855 | S. cerevisiae deletion strains, locus YMR277W, strain FCP1, hits give low values 0.852 | S. cerevisiae deletion strains, locus YNL006W, strain LST8, hits give low values 0.881 | S. cerevisiae deletion strains, locus YNL161W, strain CBK1, hits give low values 0.88 | S. cerevisiae deletion strains, locus YNL207W, strain RIO2, hits give low values 0.844 | S. cerevisiae deletion strains, locus YNL222W, strain SSU72, hits give low values 0.867 | S. cerevisiae deletion strains, locus YNL307C, strain MCK1 (second series), hits give low values 0.596 | S. cerevisiae deletion strains, locus YOL078W, strain AVO1, hits give low values 0.859 | S. cerevisiae deletion strains, locus YOR329C, strain SCD5, hits give low values 0.872 | S. cerevisiae deletion strains, locus YPL153C, strain RAD53, hits give low values 0.62 | S. cerevisiae deletion strains, locus YPL209C, strain IPL1, hits give low values 0.886 | S. cerevisiae deletion strains, locus YPL256C, strain CLN2, hits give low values 0.789 | S. cerevisiae deletion strains, locus YPR025C, strain CCL1, hits give low values 0.879 | S. cerevisiae deletion strains, strain TSCII, hits give low values 0.846
inactive: S. cerevisiae deletion strains, locus YDL108W, strain KIN28, hits give low values 0.899 | S. cerevisiae deletion strains, locus YDL214C, strain PRR2, hits give low values 0.796 | S. cerevisiae deletion strains, locus YDR477W, strain SNF1, hits give low values 0.719 | S. cerevisiae deletion strains, locus YGR040W, strain KSS1, hits give low values 0.742 | S. cerevisiae deletion strains, locus YGR052W, strain FMP48, hits give low values 0.847 | S. cerevisiae deletion strains, locus YHR079C, strain IRE1, hits give low values 0.649 | S. cerevisiae deletion strains, locus YHR082C, strain KSP1, hits give low values 0.779 | S. cerevisiae deletion strains, locus YHR205W, strain SCH9, hits give low values 0.744 | S. cerevisiae deletion strains, locus YJL095W, strain BCK1, hits give low values 0.69 | S. cerevisiae deletion strains, locus YJL128C, strain PBS2, hits give low values 0.945 | S. cerevisiae deletion strains, locus YJL157C, strain FAR1, hits give low values 0.739 | S. cerevisiae deletion strains, locus YJR066W, strain TOR1, hits give low values 0.644 | S. cerevisiae deletion strains, locus YKL048C, strain ELM1, hits give low values 0.902 | S. cerevisiae deletion strains, locus YKL067W, strain YNK1, hits give low values 0.821 | S. cerevisiae deletion strains, locus YKL101W, strain HSL1, hits give low values 0.865 | S. cerevisiae deletion strains, locus YLR133W, strain CKI1, hits give low values 0.808 | S. cerevisiae deletion strains, locus YML070W, strain DAK1, hits give low values 0.759 | S. cerevisiae deletion strains, locus YMR205C, strain PFK2 (second series), hits give low values 0.859 | S. cerevisiae deletion strains, locus YNL020C, strain ARK1, hits give low values 0.802 | S. cerevisiae deletion strains, locus YNL183C, strain NPR1, hits give low values 0.715 | S. cerevisiae deletion strains, locus YOL136C, strain PFK27, hits give low values 0.714 | S. cerevisiae deletion strains, locus YOR061W, strain CKA2, hits give low values 0.813 | S. cerevisiae deletion strains, locus YOR119C, strain RIO1, hits give low values 0.77 | S. cerevisiae deletion strains, locus YOR231W, strain MKK1, hits give low values 0.701 | S. cerevisiae deletion strains, locus YPL031C, strain PHO85, hits give low values 0.67 | S. cerevisiae deletion strains, locus YPL204W, strain HRR25, hits give low values 0.667 | S. cerevisiae deletion strains, locus YPR106W, strain ISR1, hits give low values 0.934 | S. cerevisiae deletion strains, locus YPR111W, strain DBF20, hits give low values 0.928 | S. cerevisiae deletion strains, strain NNK1, hits give low values 0.917

CCOC(=O)c1cnc2nc(SC)nn2c1N
inactive: [1] 0.997 | [2] 1 | [3] 0.955 | [4] 0.995 | [5] 0.968 | [6] 1 | [7] 0.971 | [8] 0.855 | [9] 0.994 | [10] 0.935 | [11] 0.984 | [12] 1.03 | [13] 0.994 | [14] 0.88 | [15] 1.01 | [16] 0.942 | [17] 0.993 | [18] 0.983 | S. cerevisiae deletion strains, locus YMR307W, strain GAS1, hits give low values 0.909 | S. cerevisiae deletion strains, locus YNL128W, strain TEP1, hits give low values 0.988 | [19] 0.956 | [20] 0.968 | [21] 0.998 | [22] 0.982 | [23] 0.942 | [24] 0.982 | [25] 0.894
